# From PubChem BioAssay (NCI)
# Compounds without any hit were thinned out: in the full panel of roughly 83,000, 20% have a hit.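 Cell lines were cultured in 96-well plates, exposed to a single compound concentration, and assessed for percent growth 48 hours later.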 Values without a mark were called inactive. Calls of active or inactive are those of the source. The calls were made as follows: active = growth percent below 10; inactive = the rest.
# How the values were obtained:
# Assay in all cases: NCI-60 one-dose screen, 48 h (100 = growth as untreated, 0 = no growth, -100 = all killed)
# Conditions in all cases: 10 µM unless noted
# T-47D breast = test system: T-47D breast
# BT-549 breast = test system: BT-549 breast
# MDA-MB-435 melanoma = test system: MDA-MB-435 melanoma
# SW-620 colon = test system: SW-620 colon
# MCF7 breast = test system: MCF7 breast
# HCT-116 colon = test system: HCT-116 colon
# HCC-2998 colon = test system: HCC-2998 colon
# KM12 colon = test system: KM12 colon
Compound,growth (T-47D breast),growth (BT-549 breast),growth (MDA-MB-435 melanoma),growth (SW-620 colon),growth (MCF7 breast),growth (HCT-116 colon),growth (HCC-2998 colon),growth (KM12 colon)
CCOC(=O)c1cn2ncnc(Oc3ccc(NC(=O)NCCN(CC)CC)c(Cl)c3)c2c1C,45.4%,81.9%,9.11% (active),28.7%,58.1%,36.5%,68.3%,96.4%
Cc1cc2nc3ccc(N=Nc4ccc(N(C)C)cc4)cc3n(-c3ccccc3)c-2cc1=N,-57.2% (active),-82.2% (active),-97.5% (active),-88.9% (active),-65.1% (active),-60.2% (active),-81.8% (active),-91.2% (active)
O=C1NC(=O)C(Cn2cnc3ccccc32)N1 (stereo not drawn),106%,110%,100%,99.3%,92.1%,109%,103%,102%
CN1CCN(c2ccc(-c3cnc4c(-c5csc6ccccc56)cnn4c3)cc2)CC1,-7.17% (active),-39.3% (active),-46.1% (active),-5.95% (active),-22.5% (active),-23.8% (active),24.8%,-3.74% (active)
COc1ccc(CN2c3ccccc3Sc3ccccc32)c(F)c1,11.9%,56.5%,-51% (active),10.3%,22.6%,15.7%,61.6%,25.8%
O=C(Cc1ccc(F)c(Cl)c1)Nc1cc(C2(C(F)(F)F)CC2)nn1Cc1ccccc1,64.9%,77.7%,87.8%,82.7%,81%,60.4%,104%,85.5%
O=c1c2cccc(Cl)c2sc2c(NCCCNCCO)nc3ccccc3c12,42.7%,80.1%,-87.1% (active),-97.6% (active),15.3%,-58.9% (active),-88% (active),-62.1% (active)
COc1ccc(-n2c(N)c(-c3nc4ccccc4[nH]3)cc(C#N)c2=O)cc1,77.8%,75.1%,99.3%,106%,87.7%,88.2%,108%,99.9%
O=c1c2cc(F)cc(Cl)c2sc2c(NCCCNCCO)nc3ccccc3c12,101%,82.4%,61.1%,-32% (active),64.6%,65.1%,60.9%,66.7%
Cc1nc2ccccc2c(/C=C/c2ccc(Cl)cc2)c1C(=O)/C=C/c1cccs1,50.1%,90.9%,89.3%,72.4%,41.9%,33.9%,73.5%,81.5%
O=[N+]([O-])c1ccc(Cl)c(-c2cc(CCCCO)on2)c1,88.8%,99.7%,103%,104%,100%,105%,108%,104%
COc1cc2cc(Oc3ccc(NC(=O)Nc4ccc(Cl)c(Cl)c4)cc3)c(C)nc2cc1OCCN1CCOCC1,75.1%,72.5%,91.8%,104%,60.1%,86.1%,116%,91.7%
O=C(CS(=O)c1oc(-c2cccs2)nc1S(=O)(=O)c1ccc(Br)cc1)c1ccccc1 (stereo not drawn),82%,97%,95%,97.7%,96.9%,86.2%,98.6%,102%
Fc1cc(-c2nnc3n2NC(=Nc2ccc(Cl)cc2)CS3)c(Cl)cc1Cl,79.2%,94.7%,64.2%,95.7%,86.9%,91.3%,75.3%,60.5%
c1cc2nc(-c3cn[nH]c3)c3c(c2cc1-c1cn[nH]c1)C1CCC3C1 (stereo not drawn),37.6%,62%,75.3%,77.5%,49.2%,61.5%,84.5%,37.8%
CN1C(=O)CNC(=O)[C@H](NC(=O)c2nc3ccccc3cc2O)CSSC[C@H]1C(=O)NCCc1nc2ccccc2cc1O,65.3%,79.4%,42.4%,34%,47.5%,80%,67.7%,30%

Compound,growth (T-47D breast),growth (BT-549 breast),growth (MDA-MB-435 melanoma),growth (SW-620 colon),growth (MCF7 breast),growth (HCT-116 colon),growth (HCC-2998 colon),growth (KM12 colon)
COc1ccc2sc3c(NCCO)nc4ccccc4c3c(=O)c2c1,88.5%,100%,106%,101%,47%,92.7%,115%,89%
COc1ccc(-c2ncnc3c2ncn3CC#CCCl)cc1,53.1%,50.1%,40.2%,48.9%,35.7%,52.5%,84.8%,72.6%
Clc1ccc(C(/C=C/c2sc(Cl)nc2Cl)=N/Nc2cc(Cl)cc(Cl)c2)cc1,98.2%,115%,101%,106%,100%,106%,112%,105%
O=C1c2ccccc2NC(n2sc3ccccc3c2=O)N1c1ccccc1 (stereo not drawn),96.4%,104%,111%,104%,94.3%,95.7%,103%,92.9%
Cn1cc(C(=O)c2nc(-c3cn(C)c4ccc(F)cc34)no2)c2cc(F)ccc21,91.2%,106%,111%,90.6%,47.3%,98.1%,84.6%,95.2%
COc1ccc(C(=O)COC(=O)[C@H](C[Se][Se]C[C@H](NC(=O)c2ccc(Br)cc2F)C(=O)OCC(=O)c2ccc(OC)cc2)NC(=O)c2ccc(Br)cc2F)cc1,-33.1% (active),-89.6% (active),3.85% (active),-59.7% (active),-57.3% (active),-69.1% (active),-64.1% (active),-81.6% (active)
Cc1c(C(=O)NCCN2CCOCC2)cn2ncnc(Oc3ccc(NC(=O)Nc4ccc(Cl)c(C(F)(F)F)c4)cc3)c12,15%,45.6%,18%,0.917% (active),7.07% (active),8.49% (active),51.1%,19.6%
COc1cccc(Cc2cc(-c3ccccc3)nn(CC(=O)c3ccccc3)c2=O)c1,72.5%,64.5%,61.2%,55.1%,45.9%,68.9%,84.7%,57.8%
COc1ccc(-c2nc(NN)c3c(C)nn(-c4ccc(F)cc4)c3n2)cc1,38.6%,46.8%,0.816% (active),22.9%,26.2%,18.7%,76.6%,29.1%
Cc1cc(O)c(C2=NN(c3ccc(S(N)(=O)=O)cc3)C(c3ccccc3O)C2)cc1Cl (stereo not drawn),21.6%,99.7%,10%,-0.676% (active),7.94% (active),-92.9% (active),-75% (active),-60.4% (active)
CC([C@H]1CCC2C3CCC4C[C@@H](NC=O)CC[C@]4(C)C3CC[C@@]21C)N(C)C (stereo partly drawn),-40.6% (active),30.7%,-46.1% (active),-71.5% (active),-23.1% (active),-66.2% (active),-67.2% (active),-21.1% (active)
N#Cc1c(Nc2cccc(Cl)c2)sc(C(=O)c2cc3cc(Cl)ccc3o2)c1N,73.7%,113%,86.3%,18.2%,70.2%,72.4%,105%,34.5%
O=C(Nc1ccc(Cl)cc1F)c1cc(Cl)ccc1O,0.896% (active),-25.3% (active),-11.4% (active),5.92% (active),2.27% (active),-25.5% (active),8.54% (active),-23.6% (active)
CNc1ccc(Nc2cccc(C)c2)c2c1C(=O)c1ccccc1C2=O,40.9%,110%,135%,85.4%,10.2%,92.4%,88.5%,48.4%
COc1ccc(-c2nc3sc(-c4ccc(Cl)cc4)cn3n2)cc1,54.9%,97.6%,75%,59.6%,48.9%,-16.3% (active),78.6%,54.7%
